Results reported in PubChem BioAssay.
The source made the active and inactive calls. Unless noted, no rule for the calls is given here.

How the values were obtained:
[1] = tested on: Wnt5a (protein binding on small-molecule microarray); assay: small molecules binding Wnt5a protein – biophysical, small-molecule microarray, 635/667 nm fluorescence, primary screen (AID 1142); details: 635 nm fluorescence, higher = more signal;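 also: fluorescence read at 667 nm with signal to noise per printed feature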
[2] = ATP-based viability of Huh7 replicon cells – cell-based, CellTiter-Glo luminescence, basal, 48 h, cytotoxicity control for HCV replication inhibitor project, primary screen (AID 1143); details: higher = more signal, called active from +8 up or from −8 down;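 also: Huh7 hepatoma cells carrying a hepatitis C replication reporter with no stimulus; test concentration not given here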
[3] = Pseudomonas biofilm growth suppression – PAO1 strain, BacTiter-Glo luminescence, LB-PBS, primary screen (AID 1144); details: P. aeruginosa PAO1 biofilm, 12 h, higher = more signal
[4] = basal CRE-LacZ reporter activity in PC12 – cell-based, unstimulated, primary screen (AID 1145); details: no forskolin, luminescence, 4.5 h, higher = more signal, called active from +8 up or from −8 down
[5] = forskolin-driven CRE-LacZ activity in PC12 – cell-based, CRE-LacZ reporter, forskolin-stimulated, primary screen (AID 1146); details: luminescence, 4.5 h, higher = more signal, called active from +8 up or from −8 down;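 also: PC12 cells with 6xCRE LacZ reporter stimulated by forskolin 10 µM; beta-galactosidase reporter signal reflecting CREB driven transcription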
[6] = molecular target: Streptavidin (Streptomyces avidinii) (UniProt P22629); assay: compounds binding control protein streptavidin – biophysical, small-molecule microarray, 635/667 nm fluorescence, artefact control for SMM compound annotation, primary screen (AID 1147); details: higher = more signal;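 also: signal reflects streptavidin binding to arrayed compounds as a control protein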
Sequence of Streptavidin (Streptomyces avidinii) (P22629 whole entry, looked up): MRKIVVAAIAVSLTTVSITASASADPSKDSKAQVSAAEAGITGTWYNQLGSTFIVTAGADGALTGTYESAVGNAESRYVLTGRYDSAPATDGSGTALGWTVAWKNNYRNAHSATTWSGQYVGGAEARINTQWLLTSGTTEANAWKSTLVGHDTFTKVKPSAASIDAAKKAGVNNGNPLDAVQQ

[7] = probe aInhba binding on compound microarray – biochemical, small-molecule microarray, 635/667 nm fluorescence, primary screen (AID 1148); details: higher = more signal;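 also: score merges 667nm spot fluorescence with signal-to-noise for antibody binding to printed compounds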
Torsin-1A (Homo sapiens) [8] = molecular target: Torsin-1A (Homo sapiens) (UniProt O14656); assay: TOR1A wild-type binding on microarray – cell lysate, small-molecule microarray, lysate, 635/667 nm, primary screen (AID 1149); details: COS7 hTOR1A-WT lysate, 635 nm fluorescence, higher = more signal
Sequence of Torsin-1A (Homo sapiens) (O14656 whole entry, looked up): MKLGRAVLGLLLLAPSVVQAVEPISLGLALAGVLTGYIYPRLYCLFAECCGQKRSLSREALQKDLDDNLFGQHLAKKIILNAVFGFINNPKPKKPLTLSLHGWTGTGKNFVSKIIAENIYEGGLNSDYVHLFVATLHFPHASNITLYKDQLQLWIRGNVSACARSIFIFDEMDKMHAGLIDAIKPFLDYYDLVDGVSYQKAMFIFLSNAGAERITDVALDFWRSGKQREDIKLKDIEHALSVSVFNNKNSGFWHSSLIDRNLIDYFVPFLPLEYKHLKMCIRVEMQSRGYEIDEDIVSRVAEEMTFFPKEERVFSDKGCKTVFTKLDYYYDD

Torsin-1A (Homo sapiens) [9] = molecular target: Torsin-1A (Homo sapiens) (UniProt O14656); assay: torsin A mutant lysate binding on microarrays – cell lysate, small-molecule microarray, COS7 lysate, 635/667 nm fluorescence, primary screen (AID 1150); details: COS7 hTOR1A mutant lysate, 635 nm fluorescence, higher = more signal;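 also: score pools 667 nm emission and signal to noise measuring lysate protein binding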
[10] = tested on: Sonic hedgehog protein (Shh); assay: Sonic hedgehog microarray binding compounds – biochemical, small-molecule microarray, 635/667 nm fluorescence, primary screen (AID 1151); details: 635 nm fluorescence, higher = more signal;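 also: Shh protein binding to compounds spotted on small-molecule microarray slides; score combines spot fluorescence intensity with signal-to-noise across triplicate slides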
[11] = optical density shifts of acrAB sulA E. coli – strain DRC41, OD650, 48 h, E. coli filamentation inducer project, primary screen (AID 1152); details: higher = more signal, called active from +8 up or from −8 down;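 also: E. coli MC1000 strain DRC41 lacking acrAB efflux pump and sulA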
[12] = probe aLefty1 binding on compound microarray – biochemical, small-molecule microarray, 635/667 nm fluorescence, primary screen (AID 1153); details: higher = more signal;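 also: score merges spot fluorescence with signal-to-noise ratio from the scanned slide images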
[13] = plasmodial surface anion channel blockers, osmotic lysis – cell-based, P. falciparum Indochina, OD700, 1 h, primary screen (AID 1154); details: P. falciparum Indochina infected RBC osmotic lysis, higher = more signal, called active from +8 up or from −8 down
[14] = plasmodial surface anion channel blockers, osmotic lysis – cell-based, P. falciparum Indochina, OD700, 2 h, primary screen (AID 1155);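 also: lysis reports solute entry through the parasite surface anion channel PSAC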; details: P. falciparum Indochina infected erythrocytes, higher = more signal, called active from +8 up or from −8 down
[15] = changes in parasitized red cell lysis, either direction – P. falciparum Indochina, OD700, 3 h, PSAC antagonist project, primary screen (AID 1156); details: P. falciparum-infected erythrocytes, osmotic lysis, higher = more signal, called active from +8 up or from −8 down
[16] = plasmodial surface anion channel blockers, osmotic lysis – cell-based, P. falciparum Indochina, OD700, 18 h, primary screen (AID 1157); details: P. falciparum Indochina infected erythrocytes, osmotic lysis OD700, 18 h; higher = more signal, called active from +8 up or from −8 down
[17] = S6 kinase pathway phospho-S6 level changes – cell-based, A549, cytoblot, luminescence, serum-stimulated, primary screen (AID 1158); details: 5 h, higher = more signal;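 also: serum-stimulated A549 lung adenocarcinoma cells; signal is phosphorylated S6 detected by cytoblot immunostaining with HRP secondary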
[18] = molecular target: NADPH oxidase 2 (Homo sapiens) (UniProt P04839); assay: compounds shifting NOX2 Amplex Red fluorescence – cell-based, HEK293-NOX2, PMA-stimulated, NOX inhibitor project, primary screen (AID 1159); details: 45 min, higher = more signal, called active from +8 up or from −8 down; also: test concentration not given here
Sequence of NADPH oxidase 2 (Homo sapiens) (P04839 whole entry, looked up): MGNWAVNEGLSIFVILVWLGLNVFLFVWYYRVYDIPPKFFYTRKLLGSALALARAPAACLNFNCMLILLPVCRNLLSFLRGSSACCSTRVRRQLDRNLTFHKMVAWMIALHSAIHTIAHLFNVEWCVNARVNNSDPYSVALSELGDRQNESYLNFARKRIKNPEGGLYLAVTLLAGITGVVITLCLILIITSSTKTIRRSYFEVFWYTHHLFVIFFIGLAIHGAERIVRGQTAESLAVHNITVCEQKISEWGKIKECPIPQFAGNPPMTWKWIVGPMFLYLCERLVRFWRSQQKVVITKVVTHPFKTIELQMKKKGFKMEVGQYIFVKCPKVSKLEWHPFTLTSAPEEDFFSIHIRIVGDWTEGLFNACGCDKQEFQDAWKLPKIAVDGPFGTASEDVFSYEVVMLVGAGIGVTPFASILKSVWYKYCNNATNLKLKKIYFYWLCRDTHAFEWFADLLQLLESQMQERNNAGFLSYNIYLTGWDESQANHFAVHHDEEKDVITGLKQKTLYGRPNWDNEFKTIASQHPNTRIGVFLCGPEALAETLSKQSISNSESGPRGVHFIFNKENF

[19] = molecular target: NADPH oxidase 4 (Homo sapiens) (UniProt Q9NPH5); assay: compounds shifting NOX4 Amplex Red fluorescence – cell-based, HEK293-NOX4, tetracycline-induced, NOX inhibitor project, primary screen (AID 1160); details: HEK293-NOX4, Amplex Red H2O2 fluorescence, 45 min; higher = more signal, called active from +8 up or from −8 down
Sequence of NADPH oxidase 4 (Homo sapiens) (Q9NPH5 whole entry, looked up): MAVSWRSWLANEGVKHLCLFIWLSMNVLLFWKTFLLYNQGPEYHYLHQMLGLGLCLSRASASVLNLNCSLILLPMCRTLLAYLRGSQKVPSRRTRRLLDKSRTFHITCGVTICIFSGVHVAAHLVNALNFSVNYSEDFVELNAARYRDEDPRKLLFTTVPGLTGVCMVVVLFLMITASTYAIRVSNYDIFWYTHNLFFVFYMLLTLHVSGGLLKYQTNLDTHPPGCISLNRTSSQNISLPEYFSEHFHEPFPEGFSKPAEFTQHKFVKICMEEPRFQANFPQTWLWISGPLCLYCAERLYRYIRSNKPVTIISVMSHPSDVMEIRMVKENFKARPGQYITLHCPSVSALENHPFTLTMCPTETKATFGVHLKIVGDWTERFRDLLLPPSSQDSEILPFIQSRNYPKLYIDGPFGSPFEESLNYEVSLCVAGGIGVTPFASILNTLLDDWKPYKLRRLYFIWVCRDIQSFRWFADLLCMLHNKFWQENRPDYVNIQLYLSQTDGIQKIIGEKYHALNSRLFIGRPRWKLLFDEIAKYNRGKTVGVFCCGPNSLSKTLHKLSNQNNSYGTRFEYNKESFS

[20] = molecular target: NADPH oxidase 5 (Homo sapiens) (UniProt Q96PH1); assay: compounds shifting NOX5 Amplex Red fluorescence – cell-based, HEK293-NOX5, NOX inhibitor project, primary screen (AID 1161); details: HEK293-NOX5, ionomycin, 45 min, higher = more signal
Sequence of NADPH oxidase 5 (Homo sapiens) (Q96PH1 whole entry, looked up): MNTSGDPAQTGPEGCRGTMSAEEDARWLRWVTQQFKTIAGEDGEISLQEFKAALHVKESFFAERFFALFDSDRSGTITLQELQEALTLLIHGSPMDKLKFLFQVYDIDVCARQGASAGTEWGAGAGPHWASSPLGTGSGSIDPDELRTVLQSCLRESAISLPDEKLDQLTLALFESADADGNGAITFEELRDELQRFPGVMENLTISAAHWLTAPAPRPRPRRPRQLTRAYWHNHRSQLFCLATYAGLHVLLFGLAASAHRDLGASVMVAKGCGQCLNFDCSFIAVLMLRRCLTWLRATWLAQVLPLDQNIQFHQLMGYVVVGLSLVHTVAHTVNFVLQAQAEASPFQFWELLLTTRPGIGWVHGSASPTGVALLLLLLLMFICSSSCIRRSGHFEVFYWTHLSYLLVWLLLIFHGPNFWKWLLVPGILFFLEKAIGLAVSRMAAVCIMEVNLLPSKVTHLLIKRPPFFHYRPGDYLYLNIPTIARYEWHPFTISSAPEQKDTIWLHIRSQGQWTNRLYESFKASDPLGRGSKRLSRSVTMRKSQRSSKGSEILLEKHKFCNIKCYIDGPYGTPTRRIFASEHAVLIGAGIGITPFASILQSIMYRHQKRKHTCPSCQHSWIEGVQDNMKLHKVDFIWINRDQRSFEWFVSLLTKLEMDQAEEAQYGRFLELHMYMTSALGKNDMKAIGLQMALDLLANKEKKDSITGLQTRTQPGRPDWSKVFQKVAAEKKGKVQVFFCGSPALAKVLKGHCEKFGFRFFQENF

Compound	composite z-score [1]	z-score [2]	z-score [3]	z-score [4]	z-score [5]	composite z-score [6]	composite z-score [7]	composite z-score (Torsin-1A (Homo sapiens) [8])	composite z-score (Torsin-1A (Homo sapiens) [9])	composite z-score [10]	z-score [11]	composite z-score [12]	z-score [13]	z-score [14]	z-score [15]	z-score [16]	z-score [17]	z-score [18]	z-score [19]	z-score [20]
COc1ccc2c(c1)O[C@@H](c1cccc(C(F)(F)F)c1)[C@H](O)C2=O	0.104	-2.98 (inactive)	-0.837 (inactive)	2.27 (inactive)	-0.892 (inactive)	0.562	-0.0645	-0.0248	0.215	0.37	0.706 (inactive)	0.0328	2.08 (inactive)	0.18 (inactive)	1.19 (inactive)	0.347 (inactive)	1.15	0.00989 (inactive)	0.123 (inactive)	-0.44
CC(C)CON=C1C[C@@H](O)[C@@H](O)[C@@H]2[C@@H]3C(=O)N(Cc4ccccc4)C(=O)[C@@H]3CC[C@H]12	0.0659	-1.75 (inactive)	-1.46 (inactive)	-0.0223 (inactive)	0.627 (inactive)	-0.682	-0.212	0.0783	0.208	0.503	-1.41 (inactive)	-0.249	1.12 (inactive)	-1.19 (inactive)	0.99 (inactive)	-1.6 (inactive)	0.0105	1.48 (inactive)	0.209 (inactive)	0.588
CC[C@@H](c1ccccc1)n1c(=O)n2n(c1=O)[C@H]1[C@H](O)[C@@H]3O[C@@H]3C(=NOCc3ccccc3)[C@H]1CC2	0.0576	-3.91 (inactive)	0.479 (inactive)	0.248 (inactive)	0.706 (inactive)	0.347	-0.0131	0.106	0.223	1.05	-1.08 (inactive)	0.0004	2.18 (inactive)	0.0656 (inactive)	1.1 (inactive)	0.454 (inactive)	0.3	1.55 (inactive)	-0.989 (inactive)	1.21
CC(=O)OC[C@H]1O[C@H](CC=NOC(C)CN2CCCc3nc(C)c(C)cc32)C=C[C@@H]1OC(C)=O (stereo not given in full)	0.417	0.169 (inactive)	0.649 (inactive)	-0.961 (inactive)	0.0009 (inactive)	-0.0656	-0.0221	1.19	-0.0919	1.1	0.134 (inactive)	-0.0222	1.3 (inactive)	0.674 (inactive)	0.594 (inactive)	0.588 (inactive)	-0.597	-2.12 (inactive)	-2.2 (inactive)	-0.898
CC(CCC(=O)OC[C@H]1O[C@H](C#Cc2ccccc2)C=C[C@@H]1Oc1ccc(C)cc1)=NO[C@@H](C)c1cc(-c2c(C)cc(C)cc2C)no1	-0.693	-0.629 (inactive)	-0.702 (inactive)	0.085 (inactive)	1.02 (inactive)	-0.831	-0.242	-2.59	-1.74	-0.719	0.357 (inactive)	-0.0929	1.34 (inactive)	0.674 (inactive)	1.23 (inactive)	0.221 (inactive)	0.814	0.731 (inactive)	0.344 (inactive)	0.287
COCOc1ccc(Br)cc1C(=O)C=Cc1ccc2c(c1)OCO2	-0.18	-3.9 (inactive)	-1.46 (inactive)	15.5 (active)	5.69 (inactive)	-0.0743	-0.182	0.61	0.281	0.487	0.677 (inactive)	-0.103	8.25 (active)	-0.0749 (inactive)	0.365 (inactive)	-1.11 (inactive)	0.835	0.187 (inactive)	0.138 (inactive)	-1.03
CC(C)CON=C1C[C@@H](O)[C@@H](O)[C@@H]2[C@@H]3C(=O)N(c4ccc(F)cc4F)C(=O)[C@@H]3CC[C@@H]12	-0.0608	-3.38 (inactive)	-0.419 (inactive)	0.151 (inactive)	0.391 (inactive)	0.744	-0.0719	1.29	0.218	0.583	-0.177 (inactive)	-0.0984	1.3 (inactive)	-0.913 (inactive)	-0.116 (inactive)	-2.29 (inactive)	-0.164	-1.11 (inactive)	-1.87 (inactive)	-3.22
COC(=O)CC=C[C@@H](C)[C@@H](C=NOC[C@@H](C)[C@H](OCc1ccccc1)C(C)C)NS(=O)(=O)c1ccc(C)cc1	-0.122	-0.7 (inactive)	0.904 (inactive)	2.87 (inactive)	0.447 (inactive)	-0.784	-0.29	0.331	0.0147	0.587	-0.795 (inactive)	-0.0011	2.91 (inactive)	0.988 (inactive)	1.2 (inactive)	0.808 (inactive)	-0.222	0.787 (inactive)	-0.183 (inactive)	-1.19
